# Bioassay records from PubChem BioAssay.
# GPT2 inhibitor = GPT2 alanine aminotransferase inhibition | Potency, µM (doses to about 57.7 µM), without a hit: at the top dose activity change, negative = inhibition, most hits filed as inhibitors | AID 1671188 | Q8TD30 | 100,000 compounds, 0.25% hits | Recombinant GPT2, coupled pyruvate oxidase/HRP Amplex Red fluorescence; further: nearly all actives have a fitted effect of over 60% in size
#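 Recombinant GPT2 (10ng/uL) with 250uM a-KG and 2mM L-alanine, 30 min at room temperature, in HEPES pH 7.5 buffer. Pyruvate detected by pyruvate oxidase/HRP/Amplex Red fluorescence after 30 min in the dark; AOA (50uM) as positive control.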
# Luciferase inh = inhibitors of firefly (Photinus pyralis) luciferase. P08659. purified P. pyralis luciferase, luminescence, biochemical. AID 1347043. Potency, µM (doses to about 115 µM), most hits filed as inhibitors. 76,000 compounds, 2.5% hits; further: nearly all actives have a fitted effect of over 65% in size
# Target sequence (P08659 whole entry, looked up): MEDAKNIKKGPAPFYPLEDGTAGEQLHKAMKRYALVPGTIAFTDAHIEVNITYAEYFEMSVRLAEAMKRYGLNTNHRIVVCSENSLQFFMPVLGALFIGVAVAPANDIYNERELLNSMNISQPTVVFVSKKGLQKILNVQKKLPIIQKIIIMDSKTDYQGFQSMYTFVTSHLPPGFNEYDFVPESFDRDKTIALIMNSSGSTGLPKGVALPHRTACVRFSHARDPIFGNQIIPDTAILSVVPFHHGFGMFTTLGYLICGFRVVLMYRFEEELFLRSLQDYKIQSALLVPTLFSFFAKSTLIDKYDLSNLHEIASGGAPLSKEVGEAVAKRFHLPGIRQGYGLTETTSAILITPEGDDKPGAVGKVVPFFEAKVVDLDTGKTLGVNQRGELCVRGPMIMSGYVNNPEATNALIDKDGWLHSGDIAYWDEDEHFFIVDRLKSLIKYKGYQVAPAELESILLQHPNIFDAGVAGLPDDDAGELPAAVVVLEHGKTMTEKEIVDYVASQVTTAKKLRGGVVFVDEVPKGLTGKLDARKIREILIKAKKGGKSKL
#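 Inhibitors were tested against purified firefly luciferase in a biochemical, low-substrate format (both substrates at 10uM) and luminescence measured with a CCD imager.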
# HEK cytotox = kills HEK 293 cells. HEK 293 viability, ATP luminescence (CellTiter-Glo), 48-72 h. Potency, µM (series often up to 115 µM), without a hit: at the top dose activity change, negative = cytotoxicity, hits mostly inhibitors. 94,000 compounds, 6.6% hits. AID 1345083; further: nearly all actives have a fitted effect of over 60% in size
#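 250 HEK 293 cells/well; compound by pintool; incubated 48 or 72 hr at 37 degree Celsius; CellTiter-Glo added, 10 min RT, luminescence imaged.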
# hNpr1 antagonist = blocks ANP-stimulated signaling of human Npr1 receptor; P16066; HEK293 hNpr1 GloSensor cGMP, ANP-stimulated luminescence; Potency, µM (highest dose often 46.3 µM), inactives show top-dose activity change, negative = inhibition, hits mostly inhibitors; 76,000 compounds, 1.6% hits; AID 1347048; calls by dose curve; further: nearly all actives have a fitted effect of over 60% in size
#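 Compound pre-incubated 30 min at room temperature on GloSensor-loaded HEK293 cells stably carrying hNpr1 and the pGS-40F cGMP biosensor. Stimulation uses hNppA at 0.1 nM final; luminescence is taken at baseline and 20 min post-agonist.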
# 3T3 cytotox = NIH 3T3 cell cytotoxicity. Potency, µM (titrated, usually from 96.7 µM), for the others: at the top dose activity change, negative = cytotoxicity, most hits filed as inhibitors. 94,000 compounds, 4.3% hits. AID 1345082. NIH 3T3 viability, CellTiter-Glo ATP luminescence, 48-72 h; further: nearly all actives have a fitted effect of over 55% in size
#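 Cytotoxicity is measured as loss of cellular ATP: NIH 3T3 cells (400/well) are exposed to compound for 48 or 72 hr at 37 °C, then CellTiter-Glo luminescence is imaged after 10 min at room temperature.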
# * hit, by the source's call; i = inactive; ? = inconclusive; . = not tested or not shown; [ ] = another dose, or the depositor's remark. Sampled rows, rich in hits. Any-hit rate of the full collection: about 10%. Unless noted, the call rests on the fitted dose curve; in most records, active means well fitted curve in the direction sought with a large enough effect; inconclusive means small, poorly fitted or top-dose-only effect, or another doubt; inactive means no such curve, though single readings can be large; an effect the other way counts as inactive or inconclusive. On the % scale 0 is the no-effect control and ±100 the full control effect; potency means the concentration at half of the fitted maximal effect.
SMILES,GPT2 inhibitor,Luciferase inh,HEK cytotox,hNpr1 antagonist,3T3 cytotox
COc1ccc(CN2CC[C@@H](CO)N(C)c3nc(C)ccc3C2)cc1,-11%[88.5 µM],i,?,-1%[70.6 µM],-20%[174 µM]
O=C(O)C[C@@H]1CCN(S(=O)(=O)c2ccc(F)cc2)C[C@@H]1CC1=NCCc2cc(F)ccc21,?,i,2%,-6%,-21%
O=C(CC1CCCN(c2cnn(CC3CC3)c(=O)c2)C1)NCc1ccccc1 (stereo unspecified),5%,i,?,-10%,35µM*
COc1ccccc1CN1CC[C@H](c2nc3ccc(C(F)(F)F)cc3[nH]2)C1,?,i,32µM*,1%[70.6 µM],28µM*
CCOC(=O)c1ccc(NC(=O)N2Cc3[nH]cnc3C[C@H]2c2nc(-c3ccc(C)cc3)no2)cc1,5%,32µM*,?,-16%,?
COCCNC(=O)[C@H]1C[C@H](Oc2ccccc2)CN1Cc1cccnc1,-16%,i,i,2%,i
CC(C)CCN1CCOc2cc([S+](=O)([O-])Nc3nncs3)ccc2C1,5%[88.5 µM],i,-12%[172 µM],0%[70.6 µM],32µM*
Cc1nc2cccnc2n1CC1CCCN(S(=O)(=O)Cc2ccc(Cl)cc2)C1 (stereo unspecified),-21%,i,32µM*,?,?
Cn1nccc1CN1CCCC2(COc3ccccc3C(=O)N2)C1 (stereo unspecified),i,i,28µM*,?,8.9µM*
COc1ccc(Cn2c3c(c(=O)n2Cc2ccccc2)CCN(C(=O)c2nc4ccccc4[nH]2)C3)cc1,1%,i,?,-20%,20µM*
Cn1cc(CN2CCN(c3cnccn3)CC2)c(-c2ccc(C3CCCCC3)cc2)n1,-18%,22µM*,25µM*,6%,79µM*
CCc1ccccc1CN1CCCC2(Cc3ccccc3CNC2=O)C1 (stereo unspecified),i,.,?,.,?
Cc1ccccc1C(=O)N(C)C1CCCc2ccccc21 (stereo unspecified),i,i,89µM*,4%[70.6 µM],?
O=[S+]([O-])(c1cccs1)N1CCC2(CC1)CC(Cc1ccccc1)=NO2,i,i,45µM*,-30%,?
CCCN1CCC2(CCN([S+](=O)([O-])c3cccs3)CC2)Oc2ccccc21,0%,i,45µM*,-3%,?
O=C(CC1CCCCN(Cc2ccccc2)C1=O)Nc1ccccc1 (stereo unspecified),5%,.,?,.,?
COc1ccc([C@H]2C[C@@H](O)[C@@H](O)[C@@H]2NCc2ccccc2)cc1,i,i,-23%[172 µM],?,1%[174 µM]
CCCC(C)NC(=O)c1cc(-c2ccc(C(F)(F)F)cc2)nc2c1cnn2C (stereo unspecified),.,.,-15%,.,?
Cc1ccc(Nc2ccnc(N3CCN(C(=O)c4ccccc4Cl)CC3)n2)cc1,i,.,40µM*,.,?
Cc1ccc(-c2ccc(CN)cc2)c(C)c1,-5%[88.5 µM],.,32µM*,.,32µM*
COc1cccc(NC(=O)c2ccnc(-c3nnc4ccc(Nc5ccccc5)nn34)c2)c1,-14%,i,40µM*,-26%,35µM*
O=C1NC2(CCCN(C(=O)c3ccc4c(c3)OCO4)C2)COc2ccccc21 (stereo unspecified),i,i,40µM*,-27%,?
CC(C)(C)C(=O)N1CCCN(c2ccc3nnc(C4CC4)n3n2)CC1,.,.,-27%,.,-28%
CCOC(=O)CCNC(=O)N1CCC(CC2CC2)(NS(C)(=O)=O)CC1,i,.,-8%,.,-16%
CN1CC2(CCN(C(=O)CC3CCCC3)CC2)CC1C(=O)N1CCOCC1 (stereo unspecified),0%,.,-5%,.,-7%
SMILES,GPT2 inhibitor,Luciferase inh,HEK cytotox,hNpr1 antagonist,3T3 cytotox
CCOC(=O)C1=C(C)N=C2SC=C(CC(=O)N3CCC(C)CC3)N2C1c1cccc(OC)c1 (stereo unspecified),2%,i,?,-17%,?
Fc1ccc(CN2CC[C@H](c3nc4cc(Cl)ccc4o3)C2)cc1F,?,i,89µM*,-28%[70.6 µM],?
O=[S+]([O-])(NC1CCN(c2ccnc3ccnn23)CC1)c1ccccc1,i,.,?,.,?
COc1ccc(C(=O)N2CCC(n3cc(-c4nc(-c5ccccc5)no4)nn3)C2)cc1F (stereo unspecified),i,?,?,?,-26%
Clc1ccc(-c2cnc3n2C[C@H](CNCc2ccc4c(c2)OCO4)OC3)cc1,-6%[88.5 µM],i,89µM*,?,?
COc1ccc(CNC(=O)c2cc3c(n2C)CCN(Cc2ccccc2)C3)cc1OC,i,i,40µM*,?,-27%
COc1ccccc1-c1cnc2n[nH]c(-c3sccc3C)c2n1,-25%[88.5 µM],i,89µM*,-19%[70.6 µM],?
O=C(O)c1cccc(-c2cc(C(F)(F)F)ccc2Cl)c1,-9%,.,5%,.,i
Cc1cc(N2CCC3(CCCN(CC4CCC4)C3=O)C2)nc2ccccc12 (stereo unspecified),4%,i,32µM*,-1%,?
O=C(NCc1cccc(C(F)(F)F)c1)C1CCN(c2ccnc3ccnn23)CC1,-4%,.,35µM*,.,?
Cc1ccc(CC(=O)N2CCCN(c3cc(-c4ccc(C)c(C)c4)[nH]n3)CC2)cc1,?,i,32µM*,?,32µM*
Cc1ccc(S(=O)(=O)Nc2ccc(C)n(CC(=O)N3CCCCCC3)c2=O)cc1,i,i,4%,-1%,i
O=C(NCC(F)F)C1CCN(Cc2ccccc2-c2cccnc2)CC1,-12%,.,2%,.,-11%
COc1cccc(NC(=O)N2CCOC(CN(CC(C)C)C(=O)c3cccc(OC)c3)C2)c1 (stereo unspecified),i,i,?,-11%,-36%
Cc1cccc(-c2nc3ccc(C(=O)NCc4ccccc4Cl)cc3o2)n1,-10%,.,?,.,?
Cc1cccc(-c2nc3ccc(C(=O)NCc4ccccc4F)cc3o2)n1,0%[88.5 µM],.,100µM*,.,?
CC(=O)NC1(C)CCN(Cc2cccc(-c3ccc(N4CCOCC4)cc3)c2)C1 (stereo unspecified),-4%[88.5 µM],5.6µM*,?,4µM*,-24%[138 µM]
CC#CCn1cc2c3c(cccc31)[C@H](CC(C)C)N[C@H](C(=O)NCc1ccc(OC)cc1)C2,3%,i,?,0%,?
Cc1ccccc1CC(=O)Nc1ccc2ncnc(N3CCCCC3)c2c1,i,i,40µM*,-7%,?
CCOC(=O)c1ccc(Nc2nc(-c3ccccc3)no2)cc1,i,?,?,-30%,?
CCCCN(C)C(=O)CCC1CCN(c2cc(NC3CC3)ncn2)CC1,i,i,32µM*,18µM*,?
